# Screens from PubChem.
# The list is not random: actives were taken first. Their share in the collection is about 11%.
# Gal4-VP16 FLuc: counter-screen for ROR gamma inhibitors: Gal4-VP16 reporter; Drosophila S2 Gal4-VP16 UAS-luciferase, luminescence, 20 h; Potency, µM (doses to about 53.6 µM), inactives show top-dose activity, negative = inhibition, hits mostly inhibitors; hit rate 3.5% among 310,000; AID 2546;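 further: Gal4-VP16 expression switched on by copper sulfate through the metallothionein promoter; potency means the concentration at half of the fitted maximal effect; on the % scale 0 is the no-effect control and ±100 the full control effect; nearly all actives have a fitted effect of over 50% in size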
# RORgamma inh: ROR gamma (mouse) transcription inhibition. Drosophila S2 Gal4-RORgamma UAS-luciferase reporter, 20 h. Potency, µM (highest dose often 53.6 µM), for inactives: at the highest dose activity change, negative = inhibition, hits mostly inhibitors. hit rate 5.4% among 310,000. AID 2551; further: potency means the concentration at half of the fitted maximal effect; on the % scale 0 is the no-effect control and ±100 the full control effect; nearly all actives have a fitted effect of over 60% in size
# Target sequence (P51450 whole entry, looked up, the tested form may be a part): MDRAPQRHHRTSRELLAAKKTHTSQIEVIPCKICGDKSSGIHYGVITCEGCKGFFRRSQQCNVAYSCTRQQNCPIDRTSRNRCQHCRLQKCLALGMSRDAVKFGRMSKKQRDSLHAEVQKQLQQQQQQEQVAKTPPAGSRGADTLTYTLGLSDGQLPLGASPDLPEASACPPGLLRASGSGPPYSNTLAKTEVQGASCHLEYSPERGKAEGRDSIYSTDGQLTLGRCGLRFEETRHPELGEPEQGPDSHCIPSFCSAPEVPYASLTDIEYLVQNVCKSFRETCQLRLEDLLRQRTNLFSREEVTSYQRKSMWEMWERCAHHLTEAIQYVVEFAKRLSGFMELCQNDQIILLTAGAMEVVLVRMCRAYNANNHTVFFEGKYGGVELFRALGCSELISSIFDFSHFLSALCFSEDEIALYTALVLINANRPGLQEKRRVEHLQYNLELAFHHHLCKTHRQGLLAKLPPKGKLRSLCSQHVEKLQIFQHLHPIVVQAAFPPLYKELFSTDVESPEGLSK
#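 Using a luciferase readout, inhibitors were identified by reduced reporter activity in Drosophila cells coexpressing a copper-inducible Gal4–ROR gamma fusion and UAS-driven Photinus luciferase, incubated 20 hr after 700 uM copper sulfate.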
# MCF10A rereplic: induces DNA re-replication in MCF 10a normal breast cells | MCF 10A DNA re-replication, Hoechst nuclear intensity, 48 h | Potency, µM (doses to about 46.1 µM), without a hit: at the highest dose activity, positive = re-replication, hits mostly activators | hit rate 2.9% among 350,000; further: potency means the concentration at half of the fitted maximal effect; % of control where 0% means no effect; nearly all actives have a fitted effect of over 50% in size
# SW480 rereplic: induces DNA re-replication in SW480 colon adenocarcinoma cells | SW480 DNA re-replication, Hoechst DNA content imaging, 48 h | Potency, µM (titrated, usually from 46.1 µM), without a hit: top-dose re-replication activation, most hits filed as activators | hit rate 1.8% among 340,000 | AID 624297; further: potency means the concentration at half of the fitted maximal effect; % of control where 0% means no effect; nearly all actives have a fitted effect of over 55% in size
#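 250 cells/well; 23 nL cpd via pin tool; 48 hr, 37 C, 5% CO2; Hoechst 40 min; imager read of total nuclear intensity, ex 405/em 500-530 nm.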
# IL-1B inflam inh: inhibitors of inflammasome signaling (IL-1 beta secretion); THP-1 LPS/ATP IL-1B secretion, AlphaLISA, 16 h; stronger effect = lower value; activity change, % at 57.5 µM; hit rate 4.7% among 360,000; AID 743279; in the data active means activity change below about -50%; inconclusive means mostly about -30% to -49%; further: on the % scale 0 is the no-effect control and ±100 the full control effect
#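 Secreted IL-1B measured by AlphaLISA bead assay after 16 h compound exposure of THP-1 cells; compounds (final up to 57.5 uM) added 1 h before LPS (250 ng/mL) and ATP (1.25 mM) stimulation; lower signal means less secretion.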
# Active calls of the source: *; ? = inconclusive; . = not tested or not shown; [ ] = dose if it differs, or a comment. Unless noted, the call rests on the fitted dose curve; in most records, active means well fitted curve in the direction sought with a large enough effect; inconclusive means small, poorly fitted or top-dose-only effect, or another doubt; inactive means no such curve, though single readings can be large; an effect the other way counts as inactive or inconclusive.
SMILES,Gal4-VP16 FLuc,RORgamma inh,MCF10A rereplic,SW480 rereplic,IL-1B inflam inh
CCOc1ccccc1NC(=O)c1cc(SC)ccc1Cl,1%,-9%,?,18µM*,47
COc1ccc(Cl)cc1Nc1nc(N)c2ccccc2n1,-6%,-4%[1.91 µM],?,?,-89*
O=S1(=O)N[C@@H](Cc2ccccc2)COc2cc(N3CCN(Cc4ccccc4F)CC3)ccc21,.,.,.,.,-13
CN(CC(=O)Nc1cccc(F)c1)C(=O)c1cc([N+](=O)[O-])ccc1N1CCCCC1,.,.,-1%,-5%,15
O=S(=O)(Cc1cc(NCc2ccccc2)nc(-c2ccccn2)n1)c1ccccc1,?,4.5µM*,-8%,-92%,39
COc1cccc(C(=O)NC(=S)N2c3ccccc3CC2C)c1OC (configuration not stated),14µM*,4µM*,23%,8%,5
Nn1c(SCC(=O)NNC(=O)c2ccccc2)nnc1-c1ccccc1F,.,.,-1%,-278%,13
Cc1ccc(-c2noc(N=O)c2NO)cc1,0.63µM*,0.71µM*,?,?,-96*
O=C(Nc1nc2ccccc2[nH]1)c1cccs1,13µM*,5µM*,15%,3%,-14
CCCC(=O)N1CCC1(C)C(=O)NS(=O)(=O)c1cc2c(cc1C)CCCS2(=O)=O (configuration not stated),.,.,.,.,11
O=C(c1ccc(-n2ccnc2)cc1)N1CCCC(CO)(Cc2cccc(Cl)c2)C1 (configuration not stated),4%,?,1%,-15%,-1
O=C(N/N=C/c1c[nH]c2ccccc12)c1cc(-c2ccc3ccccc3c2)n[nH]1,?,?,2.6µM*,12µM*,-99*
Cc1cc(-c2onc(C)c2C(=O)N/N=C/c2ccccc2)no1,-8%,3%,0%,-6%,-1
Fc1ccc(-c2csc(=S)[nH]2)cc1,2%,-43%,?,-4%,-18
CC(C)c1c(C(=O)N/N=C/c2ccccc2OCc2c(F)cccc2Cl)nnn1-c1nonc1N,-4%,-13%,?,9.2µM*,69
CCC1=NN(C(=O)CCc2ccccc2)C(O)(C(F)(F)F)C1 (configuration not stated),?,13µM*,?,3%,0
CCCC(=O)N/C(N)=N/c1nc(C)c2ccccc2n1,21%,1.1µM*,?,?,-85*
COC(=O)c1cc(OC)c(OC)cc1NC(=S)Nc1cc(Cl)ccc1OC,1.4µM*,1.3µM*,-1%,-2%,-22
COc1ccc(/C=C/C(=O)OCC(=O)NC2CCCC2)cc1OC,.,.,1%,-6%,-2
CC1(Oc2ccccc2)CCN(Cc2csc3ccccc23)C1 (configuration not stated),.,.,.,.,32
FC(F)(F)c1cnc(NNC(=S)Nc2ccccc2Cl)c(Cl)c1,10µM*,?,2%,1%,-52*
O=C(NC1=NCCS1)c1ccccc1,6%,-12%,4%,-7%,7
Cc1oc(-c2ccc(Cl)cc2)nc1CSCC(=O)NC1CCN(Cc2ccccc2)CC1,-16%,22%,?,12%,-61*
O=C(CN1C(=O)/C(=C\c2ccccc2Br)Oc2ccccc21)NCCCN1CCOCC1,-6%,-26%,8%,-4%,-7
CN(C)/C(=N\S(=O)(=O)c1ccc(Br)cc1)c1ccccc1,1%,-15%,?,?,1
SMILES,Gal4-VP16 FLuc,RORgamma inh,MCF10A rereplic,SW480 rereplic,IL-1B inflam inh
CCn1c(SCc2nc3ccccc3c(=O)[nH]2)nc2ccccc2c1=O,-13%,13%,-4%,-4%,2
O=C1CCCCC1C(Nc1ccc(Cl)cc1)c1ccccc1 (configuration not stated),1%,-1%,?,-1%,-15
N=c1n(CCN2CCCCC2)c2ccccc2n1CC(=O)c1ccc(Cl)c(Cl)c1,-9%,24%,10µM*,?,.
Cc1c(C(=O)Nc2nc3ccccc3[nH]2)oc2c(Cl)cccc12,6.3µM*,10%,?,?,51
COc1ccc(-c2cc(-c3ccccc3O)[nH]n2)cc1OC,?,7.1µM*,?,-22%,-13
O=C(NC(=S)Nc1ccccc1)C1CCCCC1,4µM*,2.8µM*,-2%,17%,-6
O=C(NCc1cccnc1)c1cccc(NS(=O)(=O)c2ccc(Br)cc2)c1,.,.,0.65µM*,9.2µM*,42
CSc1nc(N(C)CCO)c2sc3nc(-c4ccco4)c4c(c3c2n1)CCC4,-6%,3%,?,3%,19
NC(=O)c1c(N)sc(=S)n1-c1ccccc1,2%,10%,6.5µM*,-1%[9.22 µM],7
COc1ccc(NC(=S)Nc2ccc3nsnc3c2)cc1,5.6µM*,10µM*,22%,6%,-4
O=S(=O)(CCSc1ccccn1)c1nc2ccccc2s1,?,13µM*,?,?,-106*
CSc1nc2ccccc2cc1/C=C(\C#N)c1cccc(Cl)c1,-5%,-36%,8.2µM*,?,-2
O=S(=O)(CCC(F)=C(F)F)c1nnnn1C1CCCCC1,7%,-25%,.,.,.
O=C(CSc1ncnc2ccccc12)Nc1ccc2c(c1)OCCO2,-14%,17%,-3%,-1%,-98*
CC(=O)Nc1ccc(S(=O)(=O)NCCC(=O)OCC(=O)NNC(=O)c2ccccc2)cc1,.,.,-2%,-73%,0
CCN1CCc2c(sc(NC(=O)c3ccc(S(=O)(=O)N4CCOCC4)cc3)c2C(N)=O)C1,-1%,5%,0%,-25%,?
S=c1[nH]nc(-c2cc(-c3ccccn3)nc3ccccc23)o1,0%,5µM*,0%,-4%,0
Cc1nn(CC(=O)NCc2ccc(Cl)cc2)c(C)c1[N+](=O)[O-],0%,-21%,1%,?,3
C[C@@]12C(C[C@H](O)[C@@]34C[C@@H](CCC13)[C@@H](CO)C4=O)[C@](C)(C(=O)O)CC[C@@H]2O (some centres not stated),.,.,.,.,-5
O=C(NCc1ccccc1Cl)c1cccc(C(F)(F)F)c1,12%,?,-11%,-5%,-80*
O=C(N/N=C/C=C\c1cccc([N+](=O)[O-])c1)c1cccnc1,?,6.3µM*,-1%,-12%,-7
CC(C)c1nnc(NC(=O)c2cccc(-n3cnnn3)c2)s1,5%,28%,13%,-6%,9
CCCN(CC(=O)Nc1ccccc1OC)CC(=O)c1c(N)n(Cc2ccccc2)c(=O)n(C)c1=O,.,.,-1%,-8%,-14
COc1ccc2nc(SCC(=O)NCC3CCCO3)c(C#N)cc2c1 (configuration not stated),7%,-32%,23µM*,-4%,19
COc1ccc(S(=O)(=O)N2CCOC2CNC(=O)C(=O)NCc2ccccn2)cc1 (configuration not stated),.,.,11%,0%,17
CC(=NNc1nc2ccccc2o1)c1cc2ccccc2cn1,.,.,?,13µM*,-102*
O=C(NN=Cc1ccccc1C(=O)O)c1ccc(NS(=O)(=O)c2cccs2)cc1,.,.,-4%,-10%,-1
